# Data reported in PubChem BioAssay (EPA / NIEHS).
# Activity calls are given as the source filed them. How the source made its calls: active means hit-call score of the fitted dose curve at least 0.9, where 1 is the maximum; inactive means score below 0.9.
# Legend:
# Conditions in all cases: mRNA level, 48 h; actives raise or lower the signal
# [1] = read-out: Lipase C (LIPC), LIPC (gene 3990); assay: LTEA_HepaRG_LIPC: Life Technologies and Expression Analysis (LTEA) Assay for Lipase C (LIPC) using HepaRG (AID 2283514)
# Method in brief: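 Read-out is LIPC transcript level by TaqMan qRT-PCR, normalized to three housekeeping genes, after 48 h chemical treatment of human HepaRG liver cells. Curves span eight concentrations topping at 100 uM; activity in either direction scored relative to 0.5% DMSO.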
# [2] = read-out: Lipoprotein lipase (LPL), LPL (gene 4023); assay: LTEA_HepaRG_LPL: Life Technologies and Expression Analysis (LTEA) Assay for Lipoprotein lipase (LPL) using HepaRG (AID 2283515)
# Method in brief: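 Read-out is LPL transcript level by qRT-PCR, normalized to three housekeeping genes and fitted bidirectionally against the DMSO control. Human HepaRG cells received chemicals for 48 h at up to 100 uM.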
# [3] = read-out: MicroRNA 122 (MIR122), gene 406906; assay: LTEA_HepaRG_MIR122: Life Technologies and Expression Analysis (LTEA) Assay for MicroRNA 122 (MIR122) using HepaRG (AID 2283516); further: the transcript read is the microRNA miR-122
# Method in brief: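 Differentiated human HepaRG cells in serum-free induction medium exposed 48 h to 8 half-log concentrations from 100 uM in 0.5% DMSO, duplicate. MIR122 quantified by Fluidigm TaqMan qRT-PCR, normalised to ACTB, GAPDH, POLR2A; fold change fitted bidirectionally versus DMSO.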
# [4] = read-out: matrix metalloproteinase-10 (MMP10), MMP10 (gene 4319); assay: LTEA_HepaRG_MMP10: Life Technologies and Expression Analysis (LTEA) Assay for matrix metalloproteinase-10 (MMP10) using HepaRG (AID 2283517)
# Method in brief: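 Gain or loss of MMP10 mRNA is fitted relative to the 0.5% DMSO vehicle. The human hepatic line HepaRG receives a 48-hour serum-free exposure, in duplicate, with a maximum concentration of 100 uM.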
# MYC, MYC (gene 4609) = assay: LTEA_HepaRG_MYC: Life Technologies and Expression Analysis (LTEA) Assay for MYC using HepaRG (AID 2283518)
# Method in brief: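 MYC transcript changes, up or down relative to 0.5% DMSO, from TaqMan qRT-PCR normalized to three housekeeping genes. Human HepaRG cultures received chemicals for 48 h at eight half-log concentrations up to 100 uM, in duplicate.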
# [5] = read-out: matrix metalloproteinase-3 (MMP3), MMP3 (gene 4314); assay: LTEA_HepaRG_MMP3: Life Technologies and Expression Analysis (LTEA) Assay for matrix metalloproteinase-3 (MMP3) using HepaRG (AID 2283519)
# Method in brief: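 HepaRG, human; 48 h dosing, 8 conc. (max 100 uM, half-log), duplicate, 0.5% DMSO. Readout: MMP3 transcript by Fluidigm TaqMan qRT-PCR, ACTB/GAPDH/POLR2A-normalised. Gain or loss fitted vs DMSO.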
# [6] = read-out: Protein phosphatase 2A (PPP2R4), PTPA (gene 5524); assay: LTEA_HepaRG_PPP2R4: Life Technologies and Expression Analysis (LTEA) Assay for Protein phosphatase 2A (PPP2R4) using HepaRG (AID 2283522)
# Method in brief: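 Differentiated human HepaRG cells in serum-free induction medium were exposed 48 h to 8 concentrations (top 100 µM, half-log steps, duplicate) in 0.5% DMSO. PPP2R4 mRNA was measured by TaqMan qRT-PCR, normalised to ACTB, GAPDH and POLR2A, and fitted bidirectionally versus DMSO.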
# [7] = read-out: Phosphatase and tensin (PTEN), PTEN (gene 5728); assay: LTEA_HepaRG_PTEN: Life Technologies and Expression Analysis (LTEA) Assay for Phosphatase and tensin (PTEN) using HepaRG (AID 2283523)
# Method in brief: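 Read-out is PTEN transcript level by multiplexed TaqMan qRT-PCR after 48 h chemical treatment of human HepaRG cultures in serum-free induction medium. Concentrations spanned 100 uM downward in half-log steps, 0.5% DMSO throughout; activity fitted in both directions against vehicle.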
# [8] = read-out: solute carrier (SLC22A1), SLC22A1 (gene 6580); assay: LTEA_HepaRG_SLC22A1: Life Technologies and Expression Analysis (LTEA) Assay for solute carrier (SLC22A1) using HepaRG (AID 2283524)
# Method in brief: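 HepaRG (human liver line), 48 h dosing in serum-free induction medium; 8 conc., half-log down from 100 uM, 0.5% DMSO vehicle, duplicates. Endpoint: SLC22A1 mRNA, qRT-PCR, housekeeping-normalized; gain/loss fit vs DMSO.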
# [9] = read-out: Pyruvate Dehydrogenase Kinase 4 (PDK4), PDK4 (gene 5166); assay: LTEA_HepaRG_PDK4: Life Technologies and Expression Analysis (LTEA) Assay for Pyruvate Dehydrogenase Kinase 4 (PDK4) using HepaRG (AID 2283525)
# Method in brief: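 In this multiplexed human HepaRG expression assay, cells are treated 48 h with test chemicals across an eight-point range starting at 100 uM. PDK4 mRNA changes, normalized to ACTB/GAPDH/POLR2A, are fitted in both directions relative to vehicle.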
# [10] = read-out: NAD(P)H dehydrogenase [quinone] 1 (NQO1), NQO1 (gene 1728); assay: LTEA_HepaRG_NQO1: Life Technologies and Expression Analysis (LTEA) Assay for NAD(P)H dehydrogenase [quinone] 1 (NQO1) using HepaRG (AID 2283526)
# Method in brief: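 Differentiated human HepaRG cells in serum-free induction medium, dosed in duplicate for 48 h at 8 half-log concentrations up to 100 uM in 0.5% DMSO. NQO1 mRNA by qRT-PCR normalized to ACTB, GAPDH, POLR2A; bidirectional fit versus DMSO baseline.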
# [11] = read-out: succinate dehydrogenase complex iron sulfur subunit B (SDHB), SDHB (gene 6390); assay: LTEA_HepaRG_SDHB: Life Technologies and Expression Analysis (LTEA) Assay for succinate dehydrogenase complex iron sulfur subunit B (SDHB) using HepaRG (AID 2283528)
# Method in brief: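 HepaRG cells (~100,000/well, plated 48 h) exposed in duplicate for 48 h in serum-free induction medium to 8-point half-log series from 100 uM in 0.5% DMSO; mRNA by qRT-PCR normalised to ACTB, GAPDH, POLR2A; bidirectional fit versus DMSO.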
# [12] = read-out: Signal transducer and activator of transcription 3 (Homo sapiens) (UniProt P40763); assay: LTEA_HepaRG_STAT3: Life Technologies and Expression Analysis (LTEA) Assay for Signal transducer and activator of transcription (STAT3) using HepaRG (AID 2283529)
# Method in brief: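 Read-out is STAT3 mRNA level by qRT-PCR, normalized to three housekeeping genes, in human HepaRG liver cells treated for 48 h. Concentrations ran from 100 uM downward in half-log steps; curves were fitted for gain or loss relative to 0.5% DMSO.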
# [13] = read-out: solute carrier (SLCO1B1), SLCO1B1 (gene 10599); assay: LTEA_HepaRG_SLCO1B1: Life Technologies and Expression Analysis (LTEA) Assay for solute carrier (SLCO1B1) using HepaRG (AID 2283530)
# Method in brief: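 SLCO1B1 transcript levels were quantified by TaqMan qRT-PCR using three housekeeping genes for normalization. This followed 48 h chemical exposure (100 uM top, half-log, 8 points, 0.5% DMSO) of HepaRG liver cells, with gain or loss fitted relative to DMSO.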
# [14] = read-out: sulfotransferase 2A1 (SULT2A1), SULT2A1 (gene 6822); assay: LTEA_HepaRG_SULT2A1: Life Technologies and Expression Analysis (LTEA) Assay for sulfotransferase 2A1 (SULT2A1) using HepaRG (AID 2283531)
# Method in brief: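 Expression change of SULT2A1, by qRT-PCR with three housekeeping-gene normalization, was scored bidirectionally versus DMSO. Cells: differentiated HepaRG, dosed in duplicate for 48 h across 8 points, highest 100 µM, half-log dilution, 0.5% DMSO.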
# [15] = read-out: Transforming Growth Factor (TGFA), TGFA (gene 7039); assay: LTEA_HepaRG_TGFA: Life Technologies and Expression Analysis (LTEA) Assay for Transforming Growth Factor (TGFA) using HepaRG (AID 2283532)
# Method in brief: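 HepaRG (human liver line), 48 h exposure, 8 conc. half-log down from 100 uM, 0.5% DMSO vehicle, duplicates; serum-free induction medium. TGFA mRNA by TaqMan qRT-PCR, ACTB/GAPDH/POLR2A normalization; gain/loss fit vs DMSO.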
# [16] = read-out: Transforming Growth Factor (TGFB1), TGFB1 (gene 7040); assay: LTEA_HepaRG_TGFB1: Life Technologies and Expression Analysis (LTEA) Assay for Transforming Growth Factor (TGFB1) Transporter using HepaRG (AID 2283533)
# Method in brief: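 TGFB1 transcript measured by qRT-PCR with normalisation to three housekeeping genes (ACTB, GAPDH, POLR2A); human HepaRG line treated in duplicate for 48 hr with an 8-point series topping at 100 uM, 0.5% DMSO vehicle, bidirectionally fitted.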
# [17] = read-out: Nuclear factor erythroid 2-related factor 2 (Homo sapiens) (UniProt Q16236); assay: LTEA_HepaRG_NFE2L2: Life Technologies and Expression Analysis (LTEA) Assay for Nuclear factor erythroid 2-related factor 2 (NFE2L2) Transcription Factor using HepaRG (AID 2283527);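 on outcome: TaqMan qRT-PCR transcript level normalised to ACTB GAPDH and POLR2A housekeeping genes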
# Method in brief: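 Transcript level of NFE2L2 is the read-out, measured by microfluidic TaqMan qRT-PCR and normalized to three housekeeping genes. Human HepaRG cultures received test chemical for 48 h at up to 100 uM in half-log steps. Gain or loss of signal is fitted relative to 0.5% DMSO.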
# [18] = read-out: Nuclear factor NF-kappa-B p105 subunit (Homo sapiens) (UniProt P19838); assay: LTEA_HepaRG_NFKB1: Life Technologies and Expression Analysis (LTEA) Assay for Nuclear Factor Kappa B Subunit 1 (NFKB1) using HepaRG (AID 2283521)
# Method in brief: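 Differentiated human HepaRG cells in serum-free induction medium with 0.5% DMSO were exposed for 48 h to eight half-log concentrations, top 100 uM, in duplicate. NFKB1 mRNA measured by Fluidigm TaqMan qRT-PCR, normalised to ACTB, GAPDH and POLR2A; bidirectional fit versus DMSO.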
# Signal transducer and activator of transcription 3 (Homo sapiens), sequence (P40763 whole entry, looked up): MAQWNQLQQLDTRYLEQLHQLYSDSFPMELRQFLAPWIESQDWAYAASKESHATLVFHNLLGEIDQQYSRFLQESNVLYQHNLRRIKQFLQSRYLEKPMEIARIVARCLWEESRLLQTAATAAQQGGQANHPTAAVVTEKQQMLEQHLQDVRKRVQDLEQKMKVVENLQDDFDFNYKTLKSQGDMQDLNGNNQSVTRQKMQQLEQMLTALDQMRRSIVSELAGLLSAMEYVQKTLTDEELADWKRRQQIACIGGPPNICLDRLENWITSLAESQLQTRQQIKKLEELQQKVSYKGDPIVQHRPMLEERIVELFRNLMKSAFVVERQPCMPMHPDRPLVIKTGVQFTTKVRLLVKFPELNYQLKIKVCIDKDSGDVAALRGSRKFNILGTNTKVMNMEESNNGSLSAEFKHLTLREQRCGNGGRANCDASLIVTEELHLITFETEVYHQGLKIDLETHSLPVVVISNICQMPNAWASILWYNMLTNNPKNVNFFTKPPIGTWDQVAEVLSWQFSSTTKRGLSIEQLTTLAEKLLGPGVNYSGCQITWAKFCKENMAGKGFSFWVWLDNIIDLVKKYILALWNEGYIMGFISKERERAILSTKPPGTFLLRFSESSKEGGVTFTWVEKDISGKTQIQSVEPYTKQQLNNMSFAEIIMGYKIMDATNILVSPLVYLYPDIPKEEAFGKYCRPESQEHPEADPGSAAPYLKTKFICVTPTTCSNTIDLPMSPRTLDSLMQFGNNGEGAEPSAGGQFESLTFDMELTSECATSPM
# Nuclear factor NF-kappa-B p105 subunit (Homo sapiens), sequence (P19838 whole entry, looked up): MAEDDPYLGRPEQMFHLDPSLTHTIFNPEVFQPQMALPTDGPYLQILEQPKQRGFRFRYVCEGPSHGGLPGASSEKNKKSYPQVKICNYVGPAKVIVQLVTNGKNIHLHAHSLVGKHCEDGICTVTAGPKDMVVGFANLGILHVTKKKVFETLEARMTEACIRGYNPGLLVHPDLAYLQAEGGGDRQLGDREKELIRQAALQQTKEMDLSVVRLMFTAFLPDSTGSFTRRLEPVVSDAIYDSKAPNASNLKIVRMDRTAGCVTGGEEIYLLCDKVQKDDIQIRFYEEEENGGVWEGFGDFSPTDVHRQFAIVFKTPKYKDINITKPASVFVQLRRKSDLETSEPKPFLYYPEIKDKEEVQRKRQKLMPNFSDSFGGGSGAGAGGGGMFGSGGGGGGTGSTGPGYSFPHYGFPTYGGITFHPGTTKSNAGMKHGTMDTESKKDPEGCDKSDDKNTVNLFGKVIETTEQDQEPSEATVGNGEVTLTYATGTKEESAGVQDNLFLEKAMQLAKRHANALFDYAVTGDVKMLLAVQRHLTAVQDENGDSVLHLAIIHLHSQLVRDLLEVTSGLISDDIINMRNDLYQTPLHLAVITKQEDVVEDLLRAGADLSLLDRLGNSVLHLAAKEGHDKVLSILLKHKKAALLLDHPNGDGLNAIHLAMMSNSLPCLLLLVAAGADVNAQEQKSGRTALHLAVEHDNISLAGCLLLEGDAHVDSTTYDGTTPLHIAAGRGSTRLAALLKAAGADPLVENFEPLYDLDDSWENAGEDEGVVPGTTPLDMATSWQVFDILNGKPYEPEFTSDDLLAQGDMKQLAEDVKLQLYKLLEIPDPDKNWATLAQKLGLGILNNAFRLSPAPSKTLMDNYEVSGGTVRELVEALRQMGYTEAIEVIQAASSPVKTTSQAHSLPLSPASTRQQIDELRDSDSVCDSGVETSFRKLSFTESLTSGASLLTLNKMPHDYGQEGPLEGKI
# Nuclear factor erythroid 2-related factor 2 (Homo sapiens), sequence (Q16236 whole entry, looked up): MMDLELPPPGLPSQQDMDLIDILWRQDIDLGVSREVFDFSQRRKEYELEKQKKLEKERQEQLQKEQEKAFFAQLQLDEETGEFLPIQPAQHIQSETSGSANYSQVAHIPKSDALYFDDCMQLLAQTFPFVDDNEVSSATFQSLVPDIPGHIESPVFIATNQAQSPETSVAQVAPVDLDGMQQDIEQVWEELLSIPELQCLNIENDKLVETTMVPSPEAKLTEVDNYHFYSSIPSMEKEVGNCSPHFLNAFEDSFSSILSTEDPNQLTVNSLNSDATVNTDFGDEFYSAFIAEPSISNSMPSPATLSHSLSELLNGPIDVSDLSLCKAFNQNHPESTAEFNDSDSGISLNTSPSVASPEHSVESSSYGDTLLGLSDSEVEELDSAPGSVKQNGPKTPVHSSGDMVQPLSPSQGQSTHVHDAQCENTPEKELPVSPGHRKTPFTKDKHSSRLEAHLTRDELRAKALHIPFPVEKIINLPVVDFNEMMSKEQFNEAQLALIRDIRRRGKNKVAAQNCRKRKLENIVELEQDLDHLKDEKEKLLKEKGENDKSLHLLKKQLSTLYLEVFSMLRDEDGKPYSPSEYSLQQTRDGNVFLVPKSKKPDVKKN
compound,measurement,setting,value
COc1cnc(OC)n2nc(NS(=O)(=O)c3c(OCC(F)F)cccc3C(F)(F)F)nc12,outcome,[1],inactive
same,outcome,[2],inactive
same,outcome,[3],inactive
same,outcome,[4],inactive
same,outcome,"MYC, MYC (gene 4609)",inactive
same,outcome,[5],inactive
same,outcome,[6],inactive
same,outcome,[7],inactive
same,outcome,[8],inactive
same,outcome,[9],inactive
same,outcome,[10],inactive
same,outcome,[11],inactive
same,outcome,[12],inactive
same,outcome,[13],inactive
same,outcome,[14],inactive
same,outcome,[15],inactive
same,outcome,[16],inactive
CCNc1nc(Cl)nc(NCC)n1,outcome,[1],inactive
same,outcome,[2],inactive
same,outcome,[3],inactive
same,outcome,[4],inactive
same,outcome,"MYC, MYC (gene 4609)",inactive
same,outcome,[5],inactive
same,outcome,[6],inactive
same,outcome,[7],inactive
same,outcome,[8],inactive
same,outcome,[9],inactive
same,outcome,[10],inactive
same,outcome,[17],inactive
same,outcome,[11],inactive
same,outcome,[12],inactive
same,outcome,[13],inactive
same,outcome,[14],inactive
same,outcome,[16],inactive
COC(=O)N(OC)c1ccccc1COc1ccn(-c2ccc(Cl)cc2)n1,AC50,[1],50 µM (active)
same,outcome,[2],inactive
same,AC50,[3],76.1 µM (active)
same,AC50,[4],78.1 µM (active)
same,outcome,"MYC, MYC (gene 4609)",inactive
same,AC50,[5],26.5 µM (active)
same,outcome,[6],inactive
same,AC50,[7],78.5 µM (active)
same,AC50,[8],58.7 µM (active)
same,AC50,[9],11.3 µM (active)
same,AC50,[10],84.8 µM (active)
same,outcome,[11],inactive
same,outcome,[12],inactive
same,AC50,[13],75.9 µM (active)
same,AC50,[14],78.7 µM (active)
same,AC50,[16],50 µM (active)
CN(C)C(=S)SSC(=S)N(C)C,outcome,[1],inactive
same,outcome,[2],inactive
same,outcome,[3],inactive
same,outcome,[4],inactive
same,outcome,"MYC, MYC (gene 4609)",inactive
same,outcome,[5],inactive
same,outcome,[18],inactive
same,outcome,[6],inactive
same,outcome,[7],inactive
same,outcome,[8],inactive
same,outcome,[9],inactive
same,outcome,[10],inactive
same,outcome,[11],inactive
same,outcome,[12],inactive
same,outcome,[13],inactive
same,outcome,[14],inactive
same,outcome,[16],inactive
CC1COC(Cn2cncn2)(c2ccc(Oc3ccc(Cl)cc3)cc2Cl)O1 (configuration not stated),AC50,[1],12 µM (active)
same,AC50,[2],12.4 µM (active)
same,AC50,[3],12.6 µM (active)
same,AC50,[4],30.8 µM (active)
same,AC50,"MYC, MYC (gene 4609)",23.9 µM (active)
same,AC50,[5],31.7 µM (active)
same,AC50,[6],80.6 µM (active)
same,AC50,[7],78.5 µM (active)
same,AC50,[8],9.15 µM (active)
same,outcome,[9],inactive
same,outcome,[10],inactive
same,AC50,[17],19.7 µM (active)
same,AC50,[11],84.8 µM (active)
same,outcome,[12],inactive
same,AC50,[13],12.8 µM (active)
same,AC50,[14],19.6 µM (active)
same,AC50,[16],89.8 µM (active)
COP(=S)(OC)Oc1nc(Cl)c(Cl)cc1Cl,outcome,[1],inactive
same,outcome,[2],inactive
same,outcome,[3],inactive
same,outcome,[4],inactive
same,outcome,"MYC, MYC (gene 4609)",inactive
same,outcome,[5],inactive
same,outcome,[6],inactive
same,outcome,[7],inactive
same,outcome,[8],inactive
same,outcome,[9],inactive
same,outcome,[10],inactive
same,outcome,[11],inactive
same,outcome,[12],inactive
same,outcome,[13],inactive
same,outcome,[14],inactive
same,outcome,[16],inactive
C#CCOS(=O)OC1CCCCC1Oc1ccc(C(C)(C)C)cc1 (configuration not stated),outcome,[1],inactive
same,AC50,[2],28.7 µM (active)
same,AC50,[3],28.2 µM (active)
same,AC50,[4],22.5 µM (active)
same,AC50,"MYC, MYC (gene 4609)",22.8 µM (active)
same,outcome,[5],inactive
same,outcome,[18],inactive
same,AC50,[6],29.8 µM (active)
same,AC50,[7],30.7 µM (active)
same,AC50,[8],20.7 µM (active)
same,AC50,[9],50 µM (active)
same,AC50,[10],22.9 µM (active)
same,AC50,[11],30.5 µM (active)
same,AC50,[12],36.3 µM (active)
same,AC50,[13],29.2 µM (active)
same,AC50,[14],27.3 µM (active)
same,AC50,[16],50 µM (active)
